Experimental data published in PubChem BioAssay (NCI).
About 83,000 compounds went through this panel and 20% of them were active in at least one assay; those are over-represented in the sample as a whole.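 Negative percent growth values reflect cell death: -40 means 40% of the cells present at the start died, and -100 means all died.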 The source made the active and inactive calls. How the source made its calls: active means growth percent below 10; inactive means the rest.

How the values were obtained:
Assay in all cases: NCI-60 one-dose screen, 48 h (100 = growth as untreated, 0 = no growth, -100 = all killed)
Settings in all cases: 10 µM unless noted
NCI-H226 lung = test system: NCI-H226 lung
NCI-H322M lung = test system: NCI-H322M lung
HOP-62 NSCLC = test system: HOP-62 NSCLC
NCI-H460 lung = test system: NCI-H460 lung
NCI-H522 lung = test system: NCI-H522 lung
A549/ATCC NSCLC = test system: A549/ATCC NSCLC
COLO 205 colon = test system: COLO 205 colon
DU-145 prostate = test system: DU-145 prostate
K-562 leukemia = test system: K-562 leukemia
MALME-3M melanoma = test system: MALME-3M melanoma
MDA-MB-231 breast = test system: MDA-MB-231 breast
RXF 393 renal = test system: RXF 393 renal
SF-268 CNS = test system: SF-268 CNS
SF-295 CNS = test system: SF-295 CNS
SF-539 CNS = test system: SF-539 CNS
UACC-257 melanoma = test system: UACC-257 melanoma
M14 melanoma = test system: M14 melanoma
786-0 renal = test system: 786-0 renal
HOP-92 NSCLC = test system: HOP-92 NSCLC

Measured: growth

CCCCCCCCCCCCCCCC1=NC(C)(C)CN1C(C)C
active: NCI-H226 lung -5.35% | HOP-62 NSCLC -77.4% | NCI-H460 lung -53.7% | NCI-H522 lung -68.1% | A549/ATCC NSCLC -57.2% | COLO 205 colon -64.6% | DU-145 prostate 7.67% | K-562 leukemia -50.3% | MALME-3M melanoma -49% | MDA-MB-231 breast -62.2% | RXF 393 renal -68.9% | SF-268 CNS -55.2% | SF-295 CNS -48.1% | SF-539 CNS -79.6% | UACC-257 melanoma -31.2% | M14 melanoma -71.4%
inactive: NCI-H322M lung 34.6%

CN(C)c1nc(-c2cccs2)n2nc(-c3ccco3)cc2n1
inactive: NCI-H226 lung 90.2% | NCI-H322M lung 106% | HOP-62 NSCLC 106% | NCI-H460 lung 98.4% | NCI-H522 lung 96.2% | A549/ATCC NSCLC 101% | 786-0 renal 96.1% | COLO 205 colon 126% | DU-145 prostate 116% | K-562 leukemia 106% | MALME-3M melanoma 121% | MDA-MB-231 breast 82.6% | RXF 393 renal 83.7% | SF-268 CNS 104% | SF-295 CNS 106% | SF-539 CNS 93.6% | UACC-257 melanoma 113% | M14 melanoma 98%

CNC1=C([N+](=O)[O-])C(c2ccccc2O)C(C#N)=C(c2cccs2)O1 (stereo not given)
inactive: NCI-H226 lung 97.5% | NCI-H322M lung 98.6% | HOP-62 NSCLC 88% | NCI-H460 lung 105% | A549/ATCC NSCLC 99.7% | 786-0 renal 93.2% | COLO 205 colon 101% | DU-145 prostate 103% | K-562 leukemia 63.8% | MALME-3M melanoma 52.8% | MDA-MB-231 breast 93.8% | RXF 393 renal 89.7% | SF-268 CNS 96.3% | SF-295 CNS 102% | SF-539 CNS 95.6% | UACC-257 melanoma 78.3% | M14 melanoma 93.4%
active: NCI-H522 lung 7.12%

COc1ccc2nc(C)cc(Sc3nc4ccccc4s3)c2c1
inactive: NCI-H226 lung 39.5% | NCI-H322M lung 60% | HOP-62 NSCLC 57.5% | NCI-H460 lung 34.6% | A549/ATCC NSCLC 35.7% | 786-0 renal 73.8% | COLO 205 colon 33.7% | DU-145 prostate 37.3% | MALME-3M melanoma 25.7% | MDA-MB-231 breast 27.9% | SF-268 CNS 42.7% | SF-295 CNS 82.5% | SF-539 CNS 55.4% | UACC-257 melanoma 49% | M14 melanoma 65.5%
active: NCI-H522 lung -20.9% | K-562 leukemia 4.93% | RXF 393 renal -16.5%

N=C(N)c1ccc(NCCNc2ccc(C(=N)N)cc2)cc1
inactive: NCI-H226 lung 62.6% | NCI-H322M lung 95.5% | HOP-62 NSCLC 121% | NCI-H460 lung 50.3% | NCI-H522 lung 92.9% | A549/ATCC NSCLC 42.2% | 786-0 renal 117% | COLO 205 colon 142% | DU-145 prostate 106% | K-562 leukemia 82.1% | MALME-3M melanoma 100% | MDA-MB-231 breast 87.3% | RXF 393 renal 98.3% | SF-268 CNS 113% | SF-295 CNS 66.3% | SF-539 CNS 84.7% | UACC-257 melanoma 62.3% | M14 melanoma 125%

COc1cc(CN2CCC(N3CCCC3=O)c3ccccc32)cc(OC)c1OC (stereo not given)
inactive: NCI-H226 lung 85.9% | NCI-H322M lung 87.9% | HOP-62 NSCLC 95.5% | NCI-H460 lung 89.4% | NCI-H522 lung 55.3% | A549/ATCC NSCLC 80.7% | 786-0 renal 80.4% | COLO 205 colon 106% | DU-145 prostate 108% | K-562 leukemia 46% | MALME-3M melanoma 71.9% | MDA-MB-231 breast 90.4% | RXF 393 renal 112% | SF-268 CNS 91.6% | SF-295 CNS 79.3% | SF-539 CNS 93.7% | UACC-257 melanoma 72.2% | M14 melanoma 92.9%

N/C(=N\O)c1ncc(-c2ccc(C(F)(F)F)cc2)c(NC2CCCCCC2)n1
active: NCI-H226 lung -42.4% [100 µM] | NCI-H322M lung -95.8% [100 µM] | HOP-62 NSCLC -74.2% [100 µM] | NCI-H460 lung -64.8% [100 µM] | HOP-92 NSCLC -89.5% [100 µM] | 786-0 renal -91.5% [100 µM] | COLO 205 colon -58.2% [100 µM] | DU-145 prostate -96.1% [100 µM] | K-562 leukemia -60.4% [100 µM] | MALME-3M melanoma -92.6% [100 µM] | MDA-MB-231 breast -66.3% [100 µM] | RXF 393 renal -67% [100 µM] | SF-268 CNS -89.4% [100 µM] | SF-295 CNS -94.7% [100 µM] | M14 melanoma -91.9% [100 µM]

O=C(CCl)N1c2ccccc2Oc2ccc3ccccc3c21
inactive: NCI-H322M lung 91.4% | A549/ATCC NSCLC 30%
active: NCI-H226 lung 3.48% | HOP-62 NSCLC -16.6% | NCI-H460 lung 2.15% | NCI-H522 lung -83.1% | 786-0 renal -89.4% | COLO 205 colon -94.2% | DU-145 prostate -7.27% | K-562 leukemia 2.96% | MALME-3M melanoma -49% | MDA-MB-231 breast -26.8% | RXF 393 renal -83.7% | SF-268 CNS -39.3% | SF-295 CNS -15.8% | SF-539 CNS -80.1% | UACC-257 melanoma 8.99% | M14 melanoma -70%

Nc1c(N)c2ccccc2c2ccccc12
inactive: NCI-H322M lung 115% | HOP-62 NSCLC 95% | NCI-H460 lung 113% | NCI-H522 lung 111% | A549/ATCC NSCLC 105% | 786-0 renal 103% | COLO 205 colon 124% | DU-145 prostate 111% | MALME-3M melanoma 110% | MDA-MB-231 breast 85.3% | RXF 393 renal 109% | SF-268 CNS 115% | SF-295 CNS 100% | SF-539 CNS 94.6% | UACC-257 melanoma 106% | M14 melanoma 113%

c1ccc(-c2nnn(-c3ccccc3)n2)cc1
inactive: NCI-H226 lung 91.4% | NCI-H322M lung 100% | HOP-62 NSCLC 95.8% | NCI-H460 lung 114% | NCI-H522 lung 89.7% | A549/ATCC NSCLC 99.7% | 786-0 renal 104% | COLO 205 colon 117% | DU-145 prostate 127% | K-562 leukemia 89.1% | MALME-3M melanoma 115% | MDA-MB-231 breast 84.6% | RXF 393 renal 102% | SF-268 CNS 109% | SF-295 CNS 106% | SF-539 CNS 105% | UACC-257 melanoma 103% | M14 melanoma 109%

O=C(Nc1cccc(-n2ccc3c(NC(=O)c4ccccc4)nccc32)c1)c1ccc(N2CCOCC2)c(C(F)(F)F)c1
active: HOP-62 NSCLC 7.08% | NCI-H460 lung 9.44% | NCI-H522 lung -22.8% | A549/ATCC NSCLC 8.39% | 786-0 renal -12.3% | COLO 205 colon -23.4% | K-562 leukemia 5.25% | RXF 393 renal -59.8% | SF-295 CNS -15.4%
inactive: NCI-H322M lung 27% | DU-145 prostate 18.7% | MALME-3M melanoma 53.4% | MDA-MB-231 breast 20.8% | SF-268 CNS 24.2% | SF-539 CNS 11.9% | UACC-257 melanoma 58% | M14 melanoma 38.6%

Clc1ccc(-c2cnc3nonc3n2)s1
inactive: NCI-H226 lung 100% | NCI-H322M lung 96.6% | HOP-62 NSCLC 84.5% | NCI-H460 lung 92.6% | NCI-H522 lung 53.5% | A549/ATCC NSCLC 85% | 786-0 renal 86.1% | COLO 205 colon 67.6% | DU-145 prostate 89.7% | K-562 leukemia 41.7% | MALME-3M melanoma 83% | MDA-MB-231 breast 85.2% | RXF 393 renal 109% | SF-268 CNS 82.7% | SF-295 CNS 92.8% | SF-539 CNS 97.5% | UACC-257 melanoma 64.4% | M14 melanoma 86.6%

CCN1C(=O)/C(=C/N2N=C(c3ccc(Cl)cc3)CC2c2ccc(OC)cc2)SC1=S (stereo not given)
inactive: NCI-H226 lung 93% | NCI-H322M lung 89% | HOP-62 NSCLC 96% | NCI-H460 lung 99.7% | NCI-H522 lung 70.4% | A549/ATCC NSCLC 74.3% | 786-0 renal 76.4% | COLO 205 colon 99.7% | DU-145 prostate 108% | K-562 leukemia 77.8% | MALME-3M melanoma 108% | MDA-MB-231 breast 87.2% | RXF 393 renal 91.9% | SF-268 CNS 95.2% | SF-295 CNS 89.6% | SF-539 CNS 88% | UACC-257 melanoma 89.3% | M14 melanoma 92.3%

O=C(N/N=C/c1ccccc1O)c1ccncc1
active: NCI-H522 lung -20%
inactive: NCI-H226 lung 70.1% | NCI-H322M lung 51.2% | HOP-62 NSCLC 43% | NCI-H460 lung 25.7% | A549/ATCC NSCLC 53.6% | 786-0 renal 51.1% | COLO 205 colon 27.4% | DU-145 prostate 58.3% | K-562 leukemia 64.9% | MALME-3M melanoma 73.6% | MDA-MB-231 breast 62.8% | RXF 393 renal 80.7% | SF-268 CNS 48.3% | SF-295 CNS 54% | SF-539 CNS 70.8% | UACC-257 melanoma 60.7% | M14 melanoma 50.7%

COc1ccc(/C=C/C(=O)CCC(=O)O)cc1OC
inactive: NCI-H226 lung 102% | NCI-H322M lung 97.4% | HOP-62 NSCLC 91.4% | NCI-H460 lung 111% | NCI-H522 lung 93.2% | A549/ATCC NSCLC 103% | 786-0 renal 95.3% | COLO 205 colon 106% | DU-145 prostate 111% | MALME-3M melanoma 102% | MDA-MB-231 breast 119% | RXF 393 renal 116% | SF-268 CNS 107% | SF-295 CNS 104% | SF-539 CNS 101% | UACC-257 melanoma 105% | M14 melanoma 101%

Clc1cc(Cl)cc(-c2cnc3nonc3n2)c1
active: NCI-H522 lung -69.3%
inactive: NCI-H226 lung 104% | NCI-H322M lung 95.1% | HOP-62 NSCLC 87.4% | NCI-H460 lung 106% | A549/ATCC NSCLC 103% | 786-0 renal 93.2% | COLO 205 colon 72.5% | DU-145 prostate 97.9% | K-562 leukemia 79% | MALME-3M melanoma 76.9% | MDA-MB-231 breast 89.7% | RXF 393 renal 108% | SF-268 CNS 93.5% | SF-295 CNS 99.8% | SF-539 CNS 107% | UACC-257 melanoma 89.9% | M14 melanoma 90.2%
